Compound activity from PubChem.
Hits are enriched below; roughly 1.1% of the tested compounds scored in any of these assays.
AGP1-GFP MLPCN = yeast TOR pathway AGP1-GFP modulation. GFP response vs DMSO, % at 10 µM. S. cerevisiae AGP1-GFP multiplex flow cytometry, 3 h; GFP as percent of DMSO wells. actives 0.02% (n = 320,000);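 active = GFP response relative to DMSO above a set limit, near screen average plus 3 SD, cut at about 150% in these data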;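 note: median GFP channel fluorescence of the gated AGP1 strain per well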
CIT2-GFP yeast = yeast TOR pathway CIT2-GFP modulation; S. cerevisiae CIT2-GFP strain, flow cytometry, 3 h; 100 means same as DMSO wells; GFP response vs DMSO, % at 10 µM; actives 0.065% (n = 320,000); AID 2029;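 active = GFP response relative to DMSO above a set limit, near the screen mean plus 3 SD, cut at about 150% in these data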;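 note: ratio of well median GFP fluorescence to mean of DMSO wells on the plate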
LAP4-GFP MLPCN = modulators of TOR pathway LAP4-GFP in S. cerevisiae | S. cerevisiae LAP4-GFP multiplex, flow cytometry GFP, 3 h; median GFP as percent of DMSO wells | GFP response vs DMSO, % at 10 µM | actives 0.34% (n = 320,000) | AID 2023;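 active = GFP response vs DMSO above a set limit, about the screen mean plus 3 SD, cut at about 150% in these data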
VLA-4 inh = inhibition in a human VLA-4 binding assay; AID 2557; VLA-4 expressing cells, ligand binding flow cytometry; inhibition, % (about 7 µM as worked out from the volumes in the protocol); P13612; actives 0.2% (n = 330,000); in the data active = inhibition above about 50%
Target sequence (P13612 whole entry, looked up): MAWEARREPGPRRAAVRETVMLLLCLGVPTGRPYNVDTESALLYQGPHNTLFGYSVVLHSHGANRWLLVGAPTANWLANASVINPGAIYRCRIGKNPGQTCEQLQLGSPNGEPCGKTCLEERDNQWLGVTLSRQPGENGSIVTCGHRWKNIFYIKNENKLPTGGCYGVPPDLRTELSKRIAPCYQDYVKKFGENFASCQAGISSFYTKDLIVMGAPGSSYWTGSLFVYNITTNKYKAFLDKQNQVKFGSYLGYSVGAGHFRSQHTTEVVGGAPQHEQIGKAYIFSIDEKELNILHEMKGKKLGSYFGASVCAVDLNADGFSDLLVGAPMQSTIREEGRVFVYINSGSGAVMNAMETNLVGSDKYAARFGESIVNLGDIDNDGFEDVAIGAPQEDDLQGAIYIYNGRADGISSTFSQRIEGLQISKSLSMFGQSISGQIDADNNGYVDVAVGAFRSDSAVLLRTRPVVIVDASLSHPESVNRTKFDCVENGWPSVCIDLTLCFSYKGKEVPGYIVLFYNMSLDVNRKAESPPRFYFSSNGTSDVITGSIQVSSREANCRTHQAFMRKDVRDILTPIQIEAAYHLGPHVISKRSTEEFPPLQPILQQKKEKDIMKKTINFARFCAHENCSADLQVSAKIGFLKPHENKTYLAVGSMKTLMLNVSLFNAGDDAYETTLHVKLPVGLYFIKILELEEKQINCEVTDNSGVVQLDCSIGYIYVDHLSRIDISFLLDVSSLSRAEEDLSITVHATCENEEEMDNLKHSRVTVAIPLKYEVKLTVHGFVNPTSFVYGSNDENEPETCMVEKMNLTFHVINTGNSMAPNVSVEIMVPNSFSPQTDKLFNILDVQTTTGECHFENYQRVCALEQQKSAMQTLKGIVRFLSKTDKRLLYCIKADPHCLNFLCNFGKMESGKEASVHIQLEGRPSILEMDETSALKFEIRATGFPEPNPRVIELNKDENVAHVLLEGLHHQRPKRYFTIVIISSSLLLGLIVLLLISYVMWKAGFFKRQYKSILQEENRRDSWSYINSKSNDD
MEP2-GFP yeast = yeast TOR pathway MEP2-GFP modulation. S. cerevisiae MEP2-GFP strain, flow cytometry GFP, 3 h; 100% = DMSO control level. GFP response vs DMSO, % at 10 µM. actives 0.51% (n = 330,000);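 active = GFP response versus DMSO above a set limit, roughly screen mean plus 3 SD, cut at about 180% in these data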;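 note: median GFP fluorescence of the barcode-gated MEP2-GFP cells per well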
RPL19A TOR yeast = alters RPL19A-GFP fluorescence in TOR pathway yeast screen; S. cerevisiae RPL19A-GFP strain, flow cytometry, 3 h; active compounds read low; percent response vs DMSO, % at 10 µM; actives 0.3% (n = 330,000);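 active = percent response vs DMSO below 50%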;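 note: median channel GFP fluorescence of the barcoded RPL19A-GFP strain; ratio of sample median GFP to plate DMSO average so 100% = DMSO; lower means less RPL19A-GFP as with rapamycin TOR inhibition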
LAP4 cherry2 = reconfirmed LAP4-GFP TOR pathway modulator in yeast. actives 20% (n = 590). shares compounds with LAP4-GFP MLPCN. S. cerevisiae LAP4-GFP strain, flow cytometry GFP, 3 h. GFP response vs DMSO, % at 10 µM;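 active = GFP signal as percent of the solvent control above about 150%, meaning raised reporter expression, limit read from the data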;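 note: ratio of well median GFP fluorescence to plate DMSO mean so 100% = DMSO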
MEP2 cherry2 = reconfirmed MEP2-GFP TOR pathway modulator in yeast; actives 10% (n = 590); GFP response vs DMSO, % at 10 µM; shares compounds with LAP4-GFP MLPCN; S. cerevisiae MEP2-GFP strain, flow cytometry GFP, 3 h;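 active = GFP signal above 150% of the solvent control wells, that is a rise of more than half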;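 note: median channel GFP fluorescence of all gated yeast cells per well; ratio of median GFP to plate DMSO average so 100% = DMSO level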
RPL19A-GFP pick2 = second confirmation of modulators of TOR reporter RPL19A-GFP in yeast; actives 3% (n = 590); shares compounds with LAP4-GFP MLPCN; GFP response vs DMSO, % at 10 µM; S. cerevisiae RPL19A-GFP strain, flow cytometry GFP, 3 h; active compounds read low; 100% means same as DMSO wells;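 active = under 65% GFP response relative to DMSO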;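 note: median GFP channel fluorescence per well over the all cells gate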
CIT2 GFP CP2 = reconfirmed modulator of CIT2-GFP TOR reporter in yeast. shares compounds with LAP4-GFP MLPCN. S. cerevisiae CIT2-GFP strain, flow cytometry GFP, 3 h; DMSO control wells read 100%. GFP response vs DMSO, % at 10 µM. actives 8% (n = 590). AID 2624;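 active = GFP response vs DMSO above about 150%, limit read from the data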;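 note: median green fluorescence per well over all gated yeast cells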
AGP1 GFP CP2 = yeast AGP1-GFP TOR reporter modulation, second cherry pick; shares compounds with LAP4-GFP MLPCN; S. cerevisiae AGP1-GFP strain, flow cytometry GFP, 3 h; percent response vs DMSO, % at 10 µM; 590 tested, under 10 active; AID 2643;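 active = over 150 percent of DMSO response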;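 note: median GFP channel fluorescence over all cells without mother daughter split; sample median GFP divided by mean DMSO control so 100% equals DMSO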
Yeast autofluor = compound is autofluorescent in yeast s288c cells; AID 2757; fluorescence change (kMESF span) at 33 µM; shares compounds with LAP4-GFP MLPCN; 610 tested, under 10 active; S. cerevisiae s288c, 520 nm autofluorescence, flow cytometry, 3 h; active compounds read high; zero means same as solvent-only cells;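 active = fluorescence span over the dose series, or activity score, above about 33, limit read from the data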
Yeast autofl DR = yeast s288c autofluorescence artifact in dose response; S. cerevisiae s288c parental, compound autofluorescence, flow cytometry, 3 h; fluorescence change (span) at 33 µM; shares compounds with LAP4-GFP MLPCN; 110 tested, under 10 active;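 active = fluorescence change span, or the activity score built from it, above 25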
TORC1 bypass gr = stops wildtype yeast growth while TORC1 bypass cells still grow | shares compounds with LAP4-GFP MLPCN | S. cerevisiae BY4741 spot growth rating, 48-72 h; active compounds read low | growth rating (0-3) at 30 µM | 120 tested, under 10 active | AID 504456;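 active = growth rating at most 1 for wild type yeast while the TORC1 bypass strain still grows fully, rated 3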
VLA-4 mod pick = human VLA-4 allosteric modulation in cherry picked compounds; shares compounds with VLA-4 inh; actives 2% (n = 1,300); U937 cells, HUTS-21 LIBS mAb binding, flow cytometry; LDV ligand present at threefold Kd; inhibition, % at 6.7 µM; AID 2813; in the data active = inhibition above about 40%;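 note: 0% = ligand without compound and 100% = no ligand background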
Active calls of the source: *; · = not tested or not shown; + = active, no number.

SMILES	AGP1-GFP MLPCN	CIT2-GFP yeast	LAP4-GFP MLPCN	VLA-4 inh	MEP2-GFP yeast	RPL19A TOR yeast	Yeast autofluor	VLA-4 mod pick	others
CC(=O)c1ccc(OCCCC(=O)OCC(=O)Nc2ccc3[nH]c(=O)[nH]c3c2)cc1	98	92	98	11	96	94	·	·
O=C1NCCCCC1NS(=O)(=O)c1cccc(C(F)(F)F)c1 (configuration not stated)	101	103	100	-16	115	108	·	·
Cc1cccc(N2CCN(S(=O)(=O)c3ccc4c(c3)C(C)(C)C(=O)N4C)CC2)c1C	106	123	99	-14	90	99	·	·
COc1cc(/C=C2/C(=O)ON=C2c2ccccc2)ccc1O	78	99	173*	2	93	95	0.2	·
COc1ccc(C(=O)N/N=C(\C)c2ccccn2)cc1OC	99	106	116	1	106	104	·	·
CC(C)Cn1c(N)c(C(=O)COC(=O)c2c(O)c(Cl)cc(Cl)c2Cl)c(=O)n(C)c1=O	320*	+	+	22	+	300	·	·	LAP4 cherry2=96;MEP2 cherry2=100;RPL19A-GFP pick2=98;CIT2 GFP CP2=90;AGP1 GFP CP2=100
CCCNC(=O)c1onc(CSc2ccc(Cl)cc2)c1C(=O)NC(C)C	110	101	173*	27	141	78	·	·	LAP4 cherry2=91;MEP2 cherry2=100;RPL19A-GFP pick2=103;CIT2 GFP CP2=97;AGP1 GFP CP2=97
CCOC(=O)C1(S(=O)(=O)c2ccc(Cl)cc2)CCN(Cc2ccc(Cl)cc2)CC1	98	91	101	59*	100	94	·	5
Cc1ccc(/C=N/Nc2ncc(Cl)cc2Cl)s1	86	91	298*	12	118	81	0.41	·
CC(=O)Nc1ccc(NC(=O)c2cc(S(=O)(=O)N3CCCCC3)ccc2N2CCOCC2)cc1	·	·	·	·	·	·	·	2
CC(Oc1cccc(Cl)c1)C(=O)Nc1nc(-c2ccccn2)cs1 (configuration not stated)	111	92	171*	53*	105	91	0.71	-9
Cc1ccc2nc(-c3ccc(NC(=S)NC4CC(C)(C)NC(C)(C)C4)cc3)sc2c1	14	71	83	54*	129	55	·	31	LAP4 cherry2=125;MEP2 cherry2=108;RPL19A-GFP pick2=95;CIT2 GFP CP2=104;AGP1 GFP CP2=93
O=C(CSc1nnc(NC2CC2)s1)NN1C(=O)NC2(CCCCC2)C1=O	100	94	97	-5	102	97	·	·
COc1ccc(/C=N/NC(=O)CCC(=O)Nc2ccc(F)cc2)c(OC)c1	98	102	88	0	103	101	·	·
CN(C(=O)Cn1c(=O)oc2ccccc21)C1CCCCC1	99	101	110	-1	100	98	·	9
CC(C)NC(=O)CCCC(=O)NC(C)C	106	108	107	42	107	104	·	-10
CCN(C[C@H]1N[C@@](Cc2ccccc2)(C(=O)OC)[C@H]2C(=O)N(Cc3ccccc3)C(=O)[C@@H]12)C(=O)COC	110	99	104	-10	102	99	·	3
CC(=O)OCC1OC(n2cc(F)c(=O)[nH]c2=O)C(OC(C)=O)C1OC(C)=O (configuration not stated)	120	106	126	2	112	99	·	·
O=C(Cn1ncc2c([nH]c3ccccc32)c1=O)N1CCCCC1	101	98	100	14	107	100	·	·
COc1cccc2oc3ccc(C#Cc4ccccn4)cc3c(=O)c12	87	72	152*	12	92	99	·	·	LAP4 cherry2=105;MEP2 cherry2=93;RPL19A-GFP pick2=94;CIT2 GFP CP2=104;AGP1 GFP CP2=100
CC(NC(=O)c1ccccc1F)C12CC3CC(CC(C3)C1)C2 (configuration not stated)	80	90	158*	26	88	94	·	·	LAP4 cherry2=107;MEP2 cherry2=97;RPL19A-GFP pick2=98;CIT2 GFP CP2=94;AGP1 GFP CP2=94
O=C(Oc1oc(-c2ccco2)nc1C=Nc1ccc(Cl)cc1)c1ccco1	82	102	230*	28	96	91	0.21	·
Nc1nc(N)c2nc(CNc3ccc(C(=O)NC(CCC(=O)O)C(=O)O)cc3)cnc2n1 (configuration not stated)	101	83	299*	2	94	85	0.1	·	LAP4 cherry2=327*;MEP2 cherry2=218*;RPL19A-GFP pick2=101;CIT2 GFP CP2=157*;AGP1 GFP CP2=128
CN1C(=O)/C(=N\OC(=O)c2cccc3ccccc23)c2ccccc21	75	82	207*	66*	106	92	0.4	0
CCOC(=O)CSc1nc(C)[nH]c1[N+](=O)[O-]	93	97	98	41	100	100	·	0
Cc1ccc(-n2nc(C(=O)N3CCOCC3)cc2-c2ccc(Cl)cc2)cc1	95	98	102	-10	97	104	·	·
O=c1[nH]ncn1-c1ccccc1C(F)(F)F	105	104	91	-1	103	103	·	·
COc1ccccc1N=Cc1nc(-c2ccccc2)oc1OC(C)=O	91	78	108	6	95	94	-0.7	·
